PubChem BioAssay
Activity calls are given as the source filed them.

Experiments:
Albumin (Bos taurus) = Albumin (Bos taurus) (UniProt P02769); assay: bovine serum albumin binders on microarray, profiling panel, artefact control for SMM control protein annotation, biochemical, small-molecule microarray, Alexa647 label, 635/667 nm fluorescence (AID 1118); conditions: BSA-A647 binding, fluorescence 635 nm, higher = more signal;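 further: score merges 667 nm emission intensity and signal-to-noise per printed compound spot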
[1] = small-molecule microarray binders of probe aXIP, primary screen, biochemical, NeuroSMM set, 635/667 nm fluorescence (AID 1119); conditions: higher = more signal, called active from +8 up or from −8 down;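 further: probe is the protein aXip251-270 applied at 1 µg/mL to compound-printed slides; binding of probe to printed compounds measured as 667 nm fluorescence plus signal to noise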
[2] = small-molecule binders of probe aNOTCH3, primary screen, biochemical, small-molecule microarray, 635/667 nm fluorescence (AID 1120); conditions: higher = more signal;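 further: probe is a biotin-tagged antibody raised against NOTCH3 rather than NOTCH3 protein; score merges spot fluorescence near 667 nm with spot signal to noise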
[3] = small-molecule binders of probe aNOTCH2, primary screen, biochemical, small-molecule microarray, 635/667 nm fluorescence (AID 1121); conditions: higher = more signal;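 further: score merges feature fluorescence read at 667 nm with its signal to noise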
[4] = target: Carbonic anhydrase 2 (Homo sapiens) (UniProt P00918); assay: CAII small-molecule binders, profiling panel, biochemical, small-molecule microarray, Alexa647-labelled CAII (AID 1122); conditions: CAII-A647 binding fluorescence, higher = more signal
[5] = COS7 lysate on small-molecule microarray, probe aHis, 635 nm (AID 1123); conditions: COS7 cell lysate, fluorescence, higher = more signal;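 further: z-score combines 667nm fluorescence intensity with signal-to-noise per printed compound spot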
[6] = compound binding in COS7 lysate, probe aLAP1, primary screen, cell lysate, small-molecule microarray (AID 1124); conditions: probe aLAP1, fluorescence, higher = more signal;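 further: lysate comes from COS7 cells expressing LAP1 and is applied at 0.3 µg/mL; score merges spot fluorescence near 667 nm with signal-to-noise over triplicate slides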
Sam68 (KHDRBS1) = assay: Sam68 small-molecule binders, primary screen, biochemical, small-molecule microarray, 635 nm fluorescence (AID 1125); conditions: small-molecule microarray binding, higher = more signal;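 further: score merges 667 nm channel intensity with signal to noise over triplicate slides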
[7] = system: Chordin-like protein 2 (CHRDL2); assay: CHRDL2 small-molecule binders, primary screen, biochemical, small-molecule microarray, 635 nm fluorescence (AID 1126); conditions: small-molecule microarray binding, fluorescence 635 nm; higher = more signal;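 further: printed compound slides probed with Chrdl2 protein at 4 µg/mL for 1 h at 4 C; score merges 667 nm emission intensity with signal to noise over three replicate slides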
[8] = target: Concanavalin-A (Canavalia ensiformis) (UniProt P02866); assay: ConA small-molecule binders, primary screen, artefact control for SMM control protein annotation, biochemical, small-molecule microarray, Alexa647 label, 635 nm (AID 1127); conditions: ConA-A647 binding fluorescence, higher = more signal;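 further: z combines 667 nm emission intensity with signal-to-noise across three replicate slides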
[9] = anti-His antibody binders, primary screen, artefact control for SMM control protein annotation, biochemical, small-molecule microarray, 635 nm fluorescence (AID 1128); conditions: anti-His Alexa647 antibody binding, higher = more signal;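 further: score merges feature fluorescence with signal-to-noise for each printed compound spot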
[10] = system: Human papillomavirus type 1a E7 protein (residues 1-88); assay: HPV1a E7 small-molecule binders, primary screen, biochemical, small-molecule microarray, residues 1-88, 635 nm (AID 1129); conditions: small-molecule microarray binding, fluorescence 635 nm; higher = more signal
[11] = target: Focal adhesion kinase 1 (Homo sapiens) (UniProt Q05397); assay: small-molecule microarray binders of FAK, primary screen, biochemical, 635/667 nm fluorescence, BSA, DTT (AID 1130); conditions: PTK2 binding, 635 nm fluorescence, higher = more signal;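 further: composite of spot emission at 667 nm and signal to noise over triplicate slides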
[12] = system: Fibrinogen (Alexa647-labelled); assay: fibrinogen binders on compound microarrays, profiling panel, artefact control for SMM control-protein annotation, biochemical, small-molecule microarray, 635/667 nm fluorescence (AID 1131); conditions: fibrinogen-A647 binding fluorescence, higher = more signal;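 further: z-score merges 667 nm fluorescence with per-spot signal-to-noise over triplicate slides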
[13] = target: Follistatin (Homo sapiens) (UniProt P19883); assay: follistatin binders on small-molecule microarrays, primary screen, biochemical, small-molecule microarray, 635/667 nm fluorescence (AID 1132); conditions: FST binding, 635 nm fluorescence, higher = more signal
[14] = target: Fibroblast growth factor 2 (Homo sapiens) (UniProt P09038); assay: FGF2 binders on small-molecule microarrays, primary screen, biochemical, small-molecule microarray, 635/667 nm fluorescence (AID 1133); conditions: small-molecule microarray binding, FGF2, fluorescence 635/667; higher = more signal
[15] = mitochondrial membrane potential change in A549 cells, profiling panel, cell-based, JC-1 fluorescence, basal, 24 h, 100 nL (AID 1138); conditions: higher = more signal;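 further: A549 lung adenocarcinoma cells under basal conditions with no added stimulus; test concentration not given here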
Lefty1 = Lefty1 binders on small-molecule microarrays, primary screen, biochemical, small-molecule microarray, 635/667 nm fluorescence (AID 1139); conditions: small-molecule microarray binding, fluorescence 635/667; higher = more signal
[16] = system: wheat germ agglutinin (Triticum aestivum), Alexa647-labelled; assay: wheat germ agglutinin binders on compound microarrays, profiling panel, artefact control for SMM control-protein annotation, biochemical, small-molecule microarray, 635/667 nm fluorescence (AID 1140); conditions: WGA-A647 binding, 635 nm fluorescence, higher = more signal;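 further: score merges 667 nm feature emission with signal to noise over triplicate slides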
[17] = target: Luciferin 4-monooxygenase (Photinus pyralis) (UniProt P08659); assay: firefly luciferase enzyme inhibitors, primary screen, biochemical, luminescence, purified enzyme, 2006 set (AID 1141); conditions: SteadyGlo luminescence, 30 min, higher = more signal, called active from +8 up or from −8 down;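 further: cell-free assay with purified firefly luciferase at 100 ng per well in PBS; test concentration not given here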
Chain of Luciferin 4-monooxygenase (Photinus pyralis) (P08659 whole entry, looked up): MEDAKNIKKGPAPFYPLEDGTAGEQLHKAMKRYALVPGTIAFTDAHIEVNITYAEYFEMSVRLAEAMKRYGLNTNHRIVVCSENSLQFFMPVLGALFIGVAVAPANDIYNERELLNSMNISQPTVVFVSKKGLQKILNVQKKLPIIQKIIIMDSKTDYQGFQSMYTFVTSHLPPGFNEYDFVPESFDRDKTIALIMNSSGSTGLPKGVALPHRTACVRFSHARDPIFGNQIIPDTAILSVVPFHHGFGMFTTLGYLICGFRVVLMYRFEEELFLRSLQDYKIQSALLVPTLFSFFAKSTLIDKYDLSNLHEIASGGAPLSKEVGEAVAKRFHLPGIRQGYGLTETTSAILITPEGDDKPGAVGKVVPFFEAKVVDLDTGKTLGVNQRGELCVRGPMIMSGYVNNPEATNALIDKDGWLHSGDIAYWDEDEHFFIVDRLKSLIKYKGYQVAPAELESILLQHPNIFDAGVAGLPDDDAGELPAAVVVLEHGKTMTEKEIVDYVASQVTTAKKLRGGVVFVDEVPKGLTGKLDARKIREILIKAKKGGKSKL

Chain of Fibroblast growth factor 2 (Homo sapiens) (P09038 whole entry, looked up): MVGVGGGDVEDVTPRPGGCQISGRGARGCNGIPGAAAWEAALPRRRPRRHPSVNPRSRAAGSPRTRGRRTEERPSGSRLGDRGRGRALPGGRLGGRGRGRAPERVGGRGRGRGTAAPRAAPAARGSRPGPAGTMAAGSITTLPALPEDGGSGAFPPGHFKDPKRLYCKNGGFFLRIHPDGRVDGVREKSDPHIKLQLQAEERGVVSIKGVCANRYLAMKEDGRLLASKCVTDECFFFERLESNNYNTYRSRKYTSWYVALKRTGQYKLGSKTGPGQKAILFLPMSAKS
Chain of Concanavalin-A (Canavalia ensiformis) (P02866 whole entry, looked up): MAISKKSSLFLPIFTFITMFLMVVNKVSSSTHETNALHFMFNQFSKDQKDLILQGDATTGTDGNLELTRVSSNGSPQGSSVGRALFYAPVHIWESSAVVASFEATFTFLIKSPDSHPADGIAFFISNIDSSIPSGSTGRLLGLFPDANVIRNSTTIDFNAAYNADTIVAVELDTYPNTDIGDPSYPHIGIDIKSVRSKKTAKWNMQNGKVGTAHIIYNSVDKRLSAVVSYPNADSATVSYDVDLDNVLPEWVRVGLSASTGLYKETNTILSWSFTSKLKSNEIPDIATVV
Chain of Albumin (Bos taurus) (P02769 whole entry, looked up): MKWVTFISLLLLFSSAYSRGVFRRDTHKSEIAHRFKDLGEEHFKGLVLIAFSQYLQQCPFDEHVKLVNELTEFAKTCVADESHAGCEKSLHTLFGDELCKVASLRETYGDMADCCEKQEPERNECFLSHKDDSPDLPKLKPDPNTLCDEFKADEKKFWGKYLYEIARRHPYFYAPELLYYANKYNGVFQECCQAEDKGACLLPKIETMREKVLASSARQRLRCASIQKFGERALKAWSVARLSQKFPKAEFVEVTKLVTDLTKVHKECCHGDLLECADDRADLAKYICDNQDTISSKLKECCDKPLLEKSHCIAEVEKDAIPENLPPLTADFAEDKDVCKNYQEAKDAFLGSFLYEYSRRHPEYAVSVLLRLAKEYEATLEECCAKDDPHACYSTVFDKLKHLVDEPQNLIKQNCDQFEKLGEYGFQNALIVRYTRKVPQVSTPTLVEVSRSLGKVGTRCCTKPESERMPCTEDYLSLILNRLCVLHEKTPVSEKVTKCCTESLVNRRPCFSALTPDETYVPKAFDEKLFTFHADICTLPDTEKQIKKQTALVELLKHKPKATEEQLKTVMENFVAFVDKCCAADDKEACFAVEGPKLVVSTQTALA
Chain of Follistatin (Homo sapiens) (P19883 whole entry, looked up): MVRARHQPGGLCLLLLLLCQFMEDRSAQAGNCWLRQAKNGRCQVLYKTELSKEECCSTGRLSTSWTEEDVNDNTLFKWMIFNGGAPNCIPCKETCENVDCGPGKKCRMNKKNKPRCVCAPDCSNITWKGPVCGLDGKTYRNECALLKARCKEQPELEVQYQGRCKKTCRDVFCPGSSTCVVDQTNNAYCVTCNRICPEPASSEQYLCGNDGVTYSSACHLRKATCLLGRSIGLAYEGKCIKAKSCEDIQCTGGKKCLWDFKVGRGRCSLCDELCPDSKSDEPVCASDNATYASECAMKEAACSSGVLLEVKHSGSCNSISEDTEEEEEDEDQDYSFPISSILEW
Chain of Focal adhesion kinase 1 (Homo sapiens) (Q05397 whole entry, looked up): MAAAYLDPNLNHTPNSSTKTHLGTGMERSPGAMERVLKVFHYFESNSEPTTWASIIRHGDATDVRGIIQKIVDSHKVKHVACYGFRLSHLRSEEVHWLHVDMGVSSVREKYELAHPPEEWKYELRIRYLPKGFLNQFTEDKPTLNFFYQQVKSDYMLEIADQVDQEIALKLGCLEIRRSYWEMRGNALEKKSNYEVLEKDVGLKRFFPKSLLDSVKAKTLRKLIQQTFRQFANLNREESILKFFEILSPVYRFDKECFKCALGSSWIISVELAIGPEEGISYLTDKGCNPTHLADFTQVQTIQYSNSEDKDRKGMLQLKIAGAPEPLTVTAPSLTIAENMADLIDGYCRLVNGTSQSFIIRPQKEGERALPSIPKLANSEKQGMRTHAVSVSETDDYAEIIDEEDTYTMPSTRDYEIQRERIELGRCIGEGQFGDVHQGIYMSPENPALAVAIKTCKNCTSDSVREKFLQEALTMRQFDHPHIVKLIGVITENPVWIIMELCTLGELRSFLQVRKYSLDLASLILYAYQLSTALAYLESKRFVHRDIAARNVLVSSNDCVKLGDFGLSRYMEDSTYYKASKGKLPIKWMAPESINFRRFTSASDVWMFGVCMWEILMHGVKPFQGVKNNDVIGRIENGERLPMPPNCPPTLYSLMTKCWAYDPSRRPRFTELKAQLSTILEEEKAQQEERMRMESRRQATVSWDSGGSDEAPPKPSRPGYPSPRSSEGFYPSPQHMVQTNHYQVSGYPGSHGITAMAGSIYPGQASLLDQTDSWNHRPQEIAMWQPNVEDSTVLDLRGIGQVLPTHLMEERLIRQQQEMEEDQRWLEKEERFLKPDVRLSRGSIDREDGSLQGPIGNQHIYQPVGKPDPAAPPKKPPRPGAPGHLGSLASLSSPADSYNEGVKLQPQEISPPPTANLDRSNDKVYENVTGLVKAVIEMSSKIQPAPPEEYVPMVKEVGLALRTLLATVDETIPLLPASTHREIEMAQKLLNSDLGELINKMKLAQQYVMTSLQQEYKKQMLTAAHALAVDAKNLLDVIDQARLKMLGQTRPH

Structure (SMILES)	composite z-score (Albumin (Bos taurus))	composite Z-score [1]	composite z-score [2]	composite z-score [3]	composite z-score [4]	composite z-score [5]	composite z-score [6]	composite z-score (Sam68 (KHDRBS1))	composite z-score [7]	composite z-score [8]	composite z-score [9]	composite z-score [10]	composite z-score [11]	composite z-score [12]	composite z-score [13]	composite z-score [14]	z-score [15]	composite z-score (Lefty1)	composite z-score [16]	z-score [17]
CCOC(=O)[C@H](CC(C)C)NC(=O)CCC1CC(OC(=O)NCc2cccc3ccccc23)CC2(CCCC(COC(=O)NCc3ccncc3)O2)O1 (stereo not given in full)	0.323	-0.0775 (inactive)	-0.0658	-0.14	0.215	0.502	0.218	1.29	0.351	0.67	0.894	1.19	0.0121	0.839	0.768	1.58	1.42	1.01	0.725	0.301 (inactive)
CON=Cc1ccc(C(=O)N2[C@H](c3ccc(C)cc3)[C@@H](C)CC[C@H]2C(=O)OC)cc1	0.54	0.059 (inactive)	0.0257	-0.202	0.0882	0.715	0.251	1.11	0.262	0.669	2.72	0.73	-0.176	0.53	0.419	0.412	-0.0876	0.595	0.112	-1.06 (inactive)
Cc1ccc(S(=O)(=O)NC(CCc2ccccc2)CC(=O)C(C)(C)C)cc1 (stereo not given)	-0.122	0.6 (inactive)	0.0591	-0.0984	0.0117	0.0881	-0.113	0.93	0.686	0.87	0.569	0.7	0.0786	0.821	0.615	0.939	-0.124	0.625	0.693	0.74 (inactive)
Cc1ccc(S(=O)(=O)N[C@H]2COC(=O)CC=C[C@H](C)[C@@H](NS(=O)(=O)c3ccc(C)cc3)COC(=O)CC=C[C@@H]2C)cc1	-0.109	-0.286 (inactive)	0.0282	-0.14	-0.0386	-0.364	-0.242	0.0236	0.477	0.128	-0.308	0.42	0.106	0.129	0.471	0.647	-0.617	0.556	0.0337	0.846 (inactive)
CO[C@H]1COC(=O)CC=C[C@H](C)[C@@H](OC)COC(=O)[C@@H](C)NC(=O)CC=C[C@@H]1C	-0.614	0.611 (inactive)	-0.173	-0.169	-0.581	-0.629	0.304	-0.0974	1.47	-0.897	0.437	-1.32	-0.535	-1.31	1.45	1.1	-1.05	1.47	0.0216	0.674 (inactive)
CC(CCN1CCCCc2nc(C)c(C)cc21)=NOC[C@@H](C)[C@H](OCc1ccccc1)C(C)C	-0.303	-0.461 (inactive)	-0.427	-0.298	-0.497	-0.31	-0.899	-0.758	-1.78	-1.88	1.59	-0.824	-0.0923	-2.81	-2.3	-0.84	0.37	-0.795	-0.614	-0.486 (inactive)
